Experimental data published in PubChem BioAssay AID1159580 (chemical genetic matrix, 2015).
Out of some 5,500 compounds screened, about 2,000 (36%) were called active. Roughly 18% stayed inconclusive and do not appear here. Rule as the data show it: active = normalized growth mostly below about 0.91 (no sharp cut-off); inconclusive = no clear call, values can overlap the other calls; inactive = mostly above about 0.92. The list shows a part of the results.

Assay: chemical genetic growth profiling, strain panel (AID 1159580);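 also: tested at 20 µM; growth read once vehicle control cultures reached saturation at 30 °C; 1 = growth at the plate median or of vehicle wells; lower values mean less growth of the strain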
Conditions: S. cerevisiae deletion strains, growth OD

Measured: normalized growth

CCC(C)C(=O)O[C@H]1C[C@H](O)C=C2C=C[C@H](C)[C@H](CC[C@@H](O)C[C@@H](O)CC(=O)O)C21 (stereo not given in full)
inactive: locus YAL021C, strain ccr4, active compounds read low 1.02 | locus YAL026C, strain drs2, active compounds read low 1.03 | locus YAL030W, strain snc1, active compounds read low 1 | locus YBL061C, strain skt5, active compounds read low 1.01 | locus YBR009C, strain hhf1, active compounds read low 0.966 | locus YBR023C, strain chs3, active compounds read low 1.02 | locus YBR171W, strain sec66, active compounds read low 1 | locus YBR231C, strain swc5, active compounds read low 0.976 | locus YBR279W, strain paf1, active compounds read low 1.02 | locus YCL011C, strain gbp2, active compounds read low 1.02 | locus YCL016C, strain dcc1, active compounds read low 1.03 | locus YCL061C, strain MRC1, active compounds read low 1.01 | locus YCL069W, strain vba3, active compounds read low 1.01 | locus YCR088W, strain abp1, active compounds read low 1 | locus YDL005C, strain med2, active compounds read low 1.03 | locus YDL040C, strain nat1, active compounds read low 0.993 | locus YDR001C, strain nth1, active compounds read low 1.01 | locus YDR069C, strain doa4, active compounds read low 1.01 | locus YDR159W, strain sac3, active compounds read low 0.937 | locus YDR195W, strain ref2 0.952 | locus YDR297W, strain sur2, active compounds read low 1.01 | locus YDR334W, strain swr1, active compounds read low 0.994 | locus YDR335W, strain msn5, active compounds read low 1.02 | locus YDR392W, strain spt3, active compounds read low 0.987 | locus YEL003W, strain gim4, active compounds read low 1.02 | locus YEL037C, strain rad23, active compounds read low 1.02 | locus YEL061C, strain CIN8 (second series), active compounds read low 0.986 | locus YER015W, strain faa2, active compounds read low 1 | locus YER016W, strain bim1, active compounds read low 1.06 | locus YER111C, strain swi4, active compounds read low 1.02 | locus YER155C, strain BEM2 (second series), active compounds read low 1.02 | locus YFR010W, strain ubp6, active compounds read low 0.995 | locus YGL167C, strain pmr1, active compounds read low 1 | locus YGL173C, strain kem1, active compounds read low 1.02 | locus YGL227W, strain vid30, active compounds read low 1 | locus YGL240W, strain doc1, active compounds read low 1.04 | locus YGL253W, strain hxk2, active compounds read low 1.02 | locus YHR013C, strain ard1, active compounds read low 1.02 | locus YHR027C, strain rpn1, active compounds read low 1.01 | locus YHR030C, strain SLT2, active compounds read low 0.977 | locus YHR079C, strain IRE1, active compounds read low 0.975 | locus YHR142W, strain chs7, active compounds read low 1.02 | locus YJL092W, strain hpr5, active compounds read low 1.01 | locus YJL095W, strain BCK1 (second series), active compounds read low 1.02 | locus YJL095W, strain BCK1, active compounds read low 0.965 | locus YJL115W, strain asf1, active compounds read low 1.01 | locus YJL129C, strain trk1, active compounds read low 1.02 | locus YJL154C, strain vps35, active compounds read low 1.01 | locus YJL164C, strain tpk1, active compounds read low 1.01 | locus YJL166W, strain qcr8, active compounds read low 0.992 | locus YJL187C, strain SWE1, active compounds read low 1.01 | locus YJR066W, strain TOR1, active compounds read low 0.907 | locus YKL160W, strain elf1, active compounds read low 1.05 | locus YKR026C, strain gcn3, active compounds read low 0.99 | locus YKR091W, strain srl3, active compounds read low 1 | locus YLL001W, strain dnm1, active compounds read low 0.961 | locus YLL026W, active compounds read low 1 | locus YLL041C, strain sdh2, active compounds read low 0.991 | locus YLR027C, strain aat2, active compounds read low 1 | locus YLR113W, strain HOG1, active compounds read low 1 | locus YLR221C, strain rsa3, active compounds read low 0.998 | locus YLR258W, strain gsy2, active compounds read low 1.03 | locus YLR262C, strain YPT6 (second series), active compounds read low 1.12 | locus YLR320W, strain mms22, active compounds read low 0.963 | locus YLR342W, strain FKS1, active compounds read low 1.02 | locus YLR357W, strain rsc2, active compounds read low 1 | locus YLR370C, strain arc18, active compounds read low 1.02 | locus YLR384C, strain iki3, active compounds read low 0.991 | locus YML120C, strain ndi1, active compounds read low 1.02 | locus YMR058W, strain fet3, active compounds read low 1.01 | locus YMR125W, strain sto1, active compounds read low 1.04 | locus YMR129W, active compounds read low 1 | locus YMR205C, strain PFK2, active compounds read low 0.972 | locus YMR231W, strain pep5, active compounds read low 1 | locus YNL071W, strain lat1, active compounds read low 1 | locus YNL183C, strain NPR1, active compounds read low 0.902 | locus YNL209W, strain ssb2, active compounds read low 1.01 | locus YNL248C, strain rpa49, active compounds read low 1.03 | locus YNL322C, strain KRE1 (second series), active compounds read low 1.06 | locus YNR049C, strain mso1, active compounds read low 1.01 | locus YOR001W, strain rrp6, active compounds read low 0.992 | locus YOR070C, strain gyp1, active compounds read low 1 | locus YOR080W, strain dia2, active compounds read low 0.999 | locus YOR083W, strain WHI5, active compounds read low 1.01 | locus YOR106W, strain vam3, active compounds read low 1.04 | locus YOR231W, strain MKK1, active compounds read low 0.954 | locus YOR265W, strain rbl2, active compounds read low 1 | locus YOR270C, strain vph1, active compounds read low 0.946 | locus YOR290C, strain snf2, active compounds read low 1.05 | locus YPL051W, strain arl3, active compounds read low 1.06 | locus YPL078C, strain atp4, active compounds read low 1.05 | locus YPL106C, strain sse1, active compounds read low 1.02 | locus YPL240C, strain hsp82, active compounds read low 1.01 | locus YPL256C, strain CLN2, active compounds read low 1.01
active: locus YDR137W, strain rgp1, active compounds read low 1.3 [resistant]
